# From PubChem BioAssay (NCI)
# Compounds without any hit were thinned out: in the full panel of roughly 79,000, 15% have a hit. Values without a mark were called inactive. Activity calls are given as the source filed them. Cut-off read from the data, not from the text of the source: active = growth inhibition above about 70%; inactive = the rest.
# Key:
# [1] = NCI Yeast Anticancer Drug Screen. Data for the mlh1 strain (AID 171);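 note: 0% = growth of vehicle-treated control cultures of the same strain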; details: S. cerevisiae mlh1 strain growth inhibition, stronger effect = higher value
# In short: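 Growth of the mutant yeast strain after compound exposure, expressed as inhibition relative to vehicle-only controls.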
# [2] = NCI Yeast Anticancer Drug Screen. Data for the sgs1 strain (AID 173);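 note: 0% = growth of vehicle-only control cultures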; details: S. cerevisiae sgs1 mutant, stronger effect = higher value
# In short: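 Growth of a yeast strain bearing a defined genetic alteration is measured after compound treatment. Inhibition is expressed relative to vehicle-only controls.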
# [3] = NCI Yeast Anticancer Drug Screen. Data for the mlh1 rad18 strain (AID 175); details: S. cerevisiae mlh1 rad18 strain growth inhibition, stronger effect = higher value
# In short: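 Read-out is yeast growth inhibition, calculated against vehicle-only controls. The compound was applied to a strain engineered with DNA damage repair alterations.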
# [4] = NCI Yeast Anticancer Drug Screen. Data for the rad18 strain (AID 177); details: S. cerevisiae rad18 mutant growth inhibition, stronger effect = higher value
# In short: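 Growth of the mutant yeast strain after compound exposure, normalised to vehicle-only cultures.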
# [5] = NCI Yeast Anticancer Drug Screen. Data for the rad52 strain (AID 147);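 note: 0% = growth of vehicle-treated control cultures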; details: S. cerevisiae rad52 mutant growth inhibition, stronger effect = higher value
# In short: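 Compounds are applied to a genetically defined yeast strain lacking normal DNA damage repair, and inhibition of growth is expressed relative to cultures given vehicle only.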
# [6] = NCI Yeast Anticancer Drug Screen. Data for the wt1 strain (AID 149);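 note: 0% = growth of vehicle-treated wt1 cultures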; details: S. cerevisiae wt1 strain (SPY 50644) growth inhibition, stronger effect = higher value
# In short: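 Each compound is tested on wt1 yeast and the loss of growth versus vehicle gives the inhibition value.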
# [7] = NCI Yeast Anticancer Drug Screen. Data for the rad50EPP+ strain (AID 151);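 note: 0% = growth of vehicle-treated control cultures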; details: S. cerevisiae rad50 mutant strain, stronger effect = higher value
# In short: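 Compounds were applied to the rad50EPP+ yeast strain, which bears a defined DNA repair alteration, and growth inhibition was determined relative to vehicle-treated cultures.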
# [8] = NCI Yeast Anticancer Drug Screen. Data for the mgt1 strain (AID 153); details: S. cerevisiae mgt1 mutant growth inhibition, stronger effect = higher value
# In short: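 Strain: mgt1 yeast, one of a set carrying defined DNA damage repair or cell cycle control alterations. Compound-treated growth compared with vehicle.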
# [9] = NCI Yeast Anticancer Drug Screen. Data for the rad50 strain (AID 155);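 note: 0% = growth of vehicle-only cultures of the same strain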; details: S. cerevisiae rad50 strain growth inhibition, stronger effect = higher value
# In short: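 Vehicle-treated cultures provide the reference for the growth inhibition reported for compound-exposed, repair-deficient yeast.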
# [10] = NCI Yeast Anticancer Drug Screen. Data for the mec2-1 strain (AID 157); details: S. cerevisiae mec2-1 strain, stronger effect = higher value
# In short: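 Strain: mec2-1 (DNA repair/cell cycle alteration). Compound exposure, then growth measured; inhibition expressed relative to vehicle.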
# [11] = NCI Yeast Anticancer Drug Screen. Data for the rad14 strain (AID 159);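 note: 0% = growth of vehicle-treated control cultures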; details: S. cerevisiae rad14 strain growth inhibition, stronger effect = higher value
# In short: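 Inhibition of growth is reported for a repair-deficient yeast mutant following compound treatment, calculated relative to cultures that received vehicle.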
# [12] = NCI Yeast Anticancer Drug Screen. Data for the sgs1 mgt1 strain (AID 161);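 note: 0% = growth of cultures given vehicle only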; details: S. cerevisiae sgs1 mgt1 strain, stronger effect = higher value
# In short: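 Read-out: growth inhibition vs vehicle controls. Cells: mutant yeast strain deficient in DNA damage repair.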
# [13] = NCI Yeast Anticancer Drug Screen. Data for the cln2 rad14 strain (AID 165);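 note: 0% = growth equal to vehicle treated cultures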; details: S. cerevisiae cln2 rad14 strain, stronger effect = higher value
# In short: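 Compounds are applied to the cln2 rad14 yeast strain, and growth is then compared with that of vehicle-treated cultures to give inhibition.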
# [14] = NCI Yeast Anticancer Drug Screen. Data for the bub3 strain (AID 167); details: S. cerevisiae bub3 mutant strain, stronger effect = higher value
# In short: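 Mutant yeast screening strain plus compound; vehicle-treated cultures serve as the 0% inhibition reference.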
# [15] = NCI Yeast Anticancer Drug Screen. Data for the wt2 strain (AID 169); details: S. cerevisiae wt2 strain growth inhibition, stronger effect = higher value
# In short: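 This strain belongs to a panel of yeast strains with defined genetic alterations in DNA damage repair or cell cycle control. Compounds are applied, and growth inhibition is measured against vehicle-treated cultures.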
# [16] = at 5.0 µM (retest, dose inferred, filed as 0.5)
# [17] = at 50.0 µM (retest, dose inferred, filed as 5.0)
smiles,measurement,setting,value
O=C(CCCN1CCC(Nc2ccc(F)cc2)(c2nnnn2C2CCCCC2)CC1)c1ccc(F)cc1,growth inhibition,[1]; at 1.2 µM,-3%
same,growth inhibition,[1]; at 3.7 µM,-6%
same,growth inhibition,[1]; at 11.0 µM,-8%
same,growth inhibition,[1]; at 33.0 µM,-6%
same,growth inhibition,[1]; at 100.0 µM,98% (active)
same,growth inhibition,[2]; at 1.2 µM,-1%
same,growth inhibition,[2]; at 3.7 µM,-1%
same,growth inhibition,[2]; at 11.0 µM,-4%
same,growth inhibition,[2]; at 33.0 µM,7%
same,growth inhibition,[2]; at 100.0 µM,98% (active)
same,growth inhibition,[3]; [16],-3%
same,growth inhibition,[3]; [17],41%
same,growth inhibition,[3]; at 50.0 µM,77.8% (active)
same,growth inhibition,[4]; at 1.2 µM,3%
same,growth inhibition,[4]; at 3.7 µM,0%
same,growth inhibition,[4]; at 11.0 µM,14%
same,growth inhibition,[4]; at 33.0 µM,17%
same,growth inhibition,[4]; at 100.0 µM,99% (active)
C/C(=N\OCC(O)CNCCSCc1ccccc1)c1ccccc1Cl (centres undefined),growth inhibition,[5]; at 1.2 µM,2%
same,growth inhibition,[5]; at 3.7 µM,5%
same,growth inhibition,[5]; at 11.0 µM,26%
same,growth inhibition,[5]; at 33.0 µM,45%
same,growth inhibition,[5]; at 100.0 µM,80% (active)
same,growth inhibition,[6]; at 1.2 µM,-3%
same,growth inhibition,[6]; at 3.7 µM,0%
same,growth inhibition,[6]; at 11.0 µM,6%
same,growth inhibition,[6]; at 33.0 µM,19%
same,growth inhibition,[6]; at 100.0 µM,40%
same,growth inhibition,[7]; at 1.2 µM,-1%
same,growth inhibition,[7]; at 3.7 µM,0%
same,growth inhibition,[7]; at 11.0 µM,2%
same,growth inhibition,[7]; at 33.0 µM,6%
same,growth inhibition,[7]; at 100.0 µM,12%
same,growth inhibition,[8]; at 1.2 µM,4%
same,growth inhibition,[8]; at 3.7 µM,9%
same,growth inhibition,[8]; at 11.0 µM,34%
same,growth inhibition,[8]; at 33.0 µM,85% (active)
same,growth inhibition,[8]; at 100.0 µM,100% (active)
same,growth inhibition,[9]; at 1.2 µM,12%
same,growth inhibition,[9]; at 3.7 µM,-12%
same,growth inhibition,[9]; [16],40%
same,growth inhibition,[9]; at 11.0 µM,64%
same,growth inhibition,[9]; at 33.0 µM,77% (active)
same,growth inhibition,[9]; [17],69%
same,growth inhibition,[9]; at 50.0 µM,80.9% (active)
same,growth inhibition,[9]; at 100.0 µM,95% (active)
same,growth inhibition,[10]; at 1.2 µM,3%
same,growth inhibition,[10]; at 3.7 µM,4%
same,growth inhibition,[10]; [16],2%
same,growth inhibition,[10]; at 11.0 µM,28%
same,growth inhibition,[10]; at 33.0 µM,50%
same,growth inhibition,[10]; [17],48%
same,growth inhibition,[10]; at 50.0 µM,82.7% (active)
same,growth inhibition,[10]; at 100.0 µM,88% (active)
same,growth inhibition,[11]; at 1.2 µM,30%
same,growth inhibition,[11]; at 3.7 µM,46%
same,growth inhibition,[11]; at 11.0 µM,85% (active)
same,growth inhibition,[11]; at 33.0 µM,99% (active)
same,growth inhibition,[11]; at 100.0 µM,99% (active)
same,growth inhibition,[12]; [16],30%
same,growth inhibition,[12]; [17],58%
same,growth inhibition,[12]; at 50.0 µM,87.5% (active)
same,growth inhibition,[13]; [16],14%
same,growth inhibition,[13]; [17],61%
same,growth inhibition,[13]; at 50.0 µM,66.8%
same,growth inhibition,[14]; at 1.2 µM,6%
same,growth inhibition,[14]; at 3.7 µM,25%
same,growth inhibition,[14]; [16],29%
same,growth inhibition,[14]; at 11.0 µM,54%
same,growth inhibition,[14]; at 33.0 µM,81% (active)
same,growth inhibition,[14]; [17],73% (active)
same,growth inhibition,[14]; at 50.0 µM,86% (active)
same,growth inhibition,[14]; at 100.0 µM,97% (active)
same,growth inhibition,[15]; at 1.2 µM,-1%
same,growth inhibition,[15]; at 3.7 µM,8%
same,growth inhibition,[15]; at 11.0 µM,11%
same,growth inhibition,[15]; at 33.0 µM,30%
same,growth inhibition,[15]; at 100.0 µM,81% (active)
same,growth inhibition,[1]; at 1.2 µM,3%
same,growth inhibition,[1]; at 3.7 µM,4%
same,growth inhibition,[1]; at 11.0 µM,24%
same,growth inhibition,[1]; at 33.0 µM,71% (active)
same,growth inhibition,[1]; at 100.0 µM,99% (active)
same,growth inhibition,[2]; at 1.2 µM,8%
same,growth inhibition,[2]; at 3.7 µM,17%
same,growth inhibition,[2]; at 11.0 µM,41%
same,growth inhibition,[2]; at 33.0 µM,69%
same,growth inhibition,[2]; at 100.0 µM,97% (active)
same,growth inhibition,[3]; [16],21%
same,growth inhibition,[3]; [17],41%
same,growth inhibition,[3]; at 50.0 µM,95.3% (active)
same,growth inhibition,[4]; at 1.2 µM,12%
same,growth inhibition,[4]; at 3.7 µM,32%
same,growth inhibition,[4]; at 11.0 µM,55%
same,growth inhibition,[4]; at 33.0 µM,80% (active)
same,growth inhibition,[4]; at 100.0 µM,97% (active)
COc1cc2c(cc1O)[C@H](C)C(c1ccccc1OC)O2 (some centres undefined),growth inhibition,[5]; at 1.2 µM,-41%
same,growth inhibition,[5]; at 3.7 µM,-34%
same,growth inhibition,[5]; at 11.0 µM,-31%
same,growth inhibition,[5]; at 33.0 µM,-19%
same,growth inhibition,[5]; at 100.0 µM,96% (active)
same,growth inhibition,[6]; at 1.2 µM,-11%
same,growth inhibition,[6]; at 3.7 µM,-13%
same,growth inhibition,[6]; at 11.0 µM,-13%
same,growth inhibition,[6]; at 33.0 µM,-17%
same,growth inhibition,[6]; at 100.0 µM,96% (active)
same,growth inhibition,[7]; at 1.2 µM,-39%
same,growth inhibition,[7]; at 3.7 µM,-68%
same,growth inhibition,[7]; at 11.0 µM,-54%
same,growth inhibition,[7]; at 33.0 µM,-8%
same,growth inhibition,[7]; at 100.0 µM,19%
same,growth inhibition,[8]; at 1.2 µM,1%
same,growth inhibition,[8]; at 3.7 µM,5%
same,growth inhibition,[8]; at 11.0 µM,-4%
same,growth inhibition,[8]; at 33.0 µM,33%
same,growth inhibition,[8]; at 100.0 µM,97% (active)
same,growth inhibition,[9]; at 1.2 µM,-4%
same,growth inhibition,[9]; at 3.7 µM,-2%
same,growth inhibition,[9]; [16],-13%
same,growth inhibition,[9]; at 11.0 µM,-8%
same,growth inhibition,[9]; at 33.0 µM,4%
same,growth inhibition,[9]; [17],4%
same,growth inhibition,[9]; at 50.0 µM,15.5%
same,growth inhibition,[9]; at 100.0 µM,96% (active)
same,growth inhibition,[10]; at 1.2 µM,-27%
same,growth inhibition,[10]; at 3.7 µM,-15%
same,growth inhibition,[10]; [16],-44%
same,growth inhibition,[10]; at 11.0 µM,-20%
same,growth inhibition,[10]; at 33.0 µM,6%
same,growth inhibition,[10]; [17],13%
same,growth inhibition,[10]; at 50.0 µM,17.6%
same,growth inhibition,[10]; at 100.0 µM,95% (active)
same,growth inhibition,[11]; at 1.2 µM,-7%
same,growth inhibition,[11]; at 3.7 µM,-11%
same,growth inhibition,[11]; at 11.0 µM,-11%
same,growth inhibition,[11]; at 33.0 µM,7%
same,growth inhibition,[11]; at 100.0 µM,96% (active)
same,growth inhibition,[12]; [16],-16%
same,growth inhibition,[12]; [17],59%
same,growth inhibition,[12]; at 50.0 µM,68%
same,growth inhibition,[13]; [16],26%
same,growth inhibition,[13]; [17],24%
same,growth inhibition,[13]; at 50.0 µM,29.9%
same,growth inhibition,[14]; at 1.2 µM,24%
same,growth inhibition,[14]; at 3.7 µM,32%
same,growth inhibition,[14]; [16],20%
same,growth inhibition,[14]; at 11.0 µM,22%
same,growth inhibition,[14]; at 33.0 µM,55%
same,growth inhibition,[14]; [17],81% (active)
same,growth inhibition,[14]; at 50.0 µM,62.4%
same,growth inhibition,[14]; at 100.0 µM,97% (active)
same,growth inhibition,[15]; at 1.2 µM,-26%
same,growth inhibition,[15]; at 3.7 µM,-32%
same,growth inhibition,[15]; at 11.0 µM,-26%
same,growth inhibition,[15]; at 33.0 µM,-4%
same,growth inhibition,[15]; at 100.0 µM,96% (active)
same,growth inhibition,[2]; at 1.2 µM,-10%
same,growth inhibition,[2]; at 3.7 µM,-17%
same,growth inhibition,[2]; at 11.0 µM,-12%
same,growth inhibition,[2]; at 33.0 µM,10%
same,growth inhibition,[2]; at 100.0 µM,96% (active)
same,growth inhibition,[3]; [16],1%
same,growth inhibition,[3]; [17],22%
same,growth inhibition,[3]; at 50.0 µM,19.6%
same,growth inhibition,[4]; at 1.2 µM,-9%
same,growth inhibition,[4]; at 3.7 µM,-22%
same,growth inhibition,[4]; at 11.0 µM,11%
same,growth inhibition,[4]; at 33.0 µM,20%
same,growth inhibition,[4]; at 100.0 µM,94% (active)
